MITF TRPM1 inh = inhibitors of MITF-driven TRPM1 promoter in melanoma cells | inhibition, % at 12.5 µM | 330,000 compounds, 0.83% hits | AID 488899 | SK-MEL-5 TRPM1 promoter luciferase, 24 h;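 active = mean inhibition across replicates of 60% or more, whatever share of single replicates reaches that level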
KKLEB tox = counter-screen for CF NF-kB inhibitors: cytotoxicity; KKLEB CF airway cells viability, ATPlite luminescence, overnight; hits give low values; cells stimulated with P. aeruginosa culture filtrate; activity change (cytotoxicity), % at 5 µM; 360,000 compounds, 0.36% hits; AID 602141;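 active = corrected activity change at or below -50% at 5 µM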
HIF-2a inh = inhibitors of HIF-2a; inhibition, % at 18.8 µM; AID 624352; 360,000 compounds, 0.72% hits; 786-0 RCC cells HIF-2a reporter, luciferase luminescence, overnight;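 active = inhibition of the luminescence signal of 40% or more relative to plate controls, in a single-dose primary screen at 18.75 µM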
Peg3 prom inh-1 = reduces Peg3 promoter-driven luciferase expression in HeLa. HeLa PEG-Prom luciferase reporter, luminescence, overnight. 360,000 compounds, 1.7% hits. inhibition, % at 20 µM. AID 588405;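 active = inhibition of at least 50% at 20 µM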
CF NFkB block = cystic fibrosis NF-kB activation inhibition | KKLEB NF-kB-GFP reporter, PAF-induced, GFP fluorescence overnight | inhibition, % at 5 µM | 360,000 compounds, 0.86% hits;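 active = at least 50% inhibition at 5 µM, scaled per plate between neutral and stimulator controls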;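 note: PAF is a Pseudomonas aeruginosa culture filtrate used as stimulus; plate controls were PAF-stimulated DMSO wells for no effect and unstimulated DMSO wells for full effect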
ABHD5-PLIN5 inh = inhibitors of human ABHD5-perilipin-5 interaction. Split G. princeps luciferase complementation, luminescence, 4 h. Q00G26+Q8WTS1. inhibition, % at 4 µM. 360,000 compounds, 0.78% hits;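 active = inhibition above the mean inhibition across every tested compound plus 3 SD, cut at about 22% in these data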;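 note: 0% = DMSO only wells and the 100% control is not disclosed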
Target sequence (Q00G26 whole entry, looked up): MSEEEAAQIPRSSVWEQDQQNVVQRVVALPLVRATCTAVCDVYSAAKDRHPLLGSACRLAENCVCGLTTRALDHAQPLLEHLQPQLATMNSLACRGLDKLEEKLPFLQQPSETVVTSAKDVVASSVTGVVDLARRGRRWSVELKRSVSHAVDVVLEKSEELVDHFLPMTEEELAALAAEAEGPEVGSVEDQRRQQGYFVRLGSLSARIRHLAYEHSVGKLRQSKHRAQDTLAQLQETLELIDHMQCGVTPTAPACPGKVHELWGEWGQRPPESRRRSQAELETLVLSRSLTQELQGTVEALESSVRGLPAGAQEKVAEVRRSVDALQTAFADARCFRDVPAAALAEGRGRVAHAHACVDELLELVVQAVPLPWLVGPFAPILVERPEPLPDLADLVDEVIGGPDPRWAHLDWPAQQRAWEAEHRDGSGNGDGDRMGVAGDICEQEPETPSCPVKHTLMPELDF
Target sequence (Q8WTS1 whole entry, looked up): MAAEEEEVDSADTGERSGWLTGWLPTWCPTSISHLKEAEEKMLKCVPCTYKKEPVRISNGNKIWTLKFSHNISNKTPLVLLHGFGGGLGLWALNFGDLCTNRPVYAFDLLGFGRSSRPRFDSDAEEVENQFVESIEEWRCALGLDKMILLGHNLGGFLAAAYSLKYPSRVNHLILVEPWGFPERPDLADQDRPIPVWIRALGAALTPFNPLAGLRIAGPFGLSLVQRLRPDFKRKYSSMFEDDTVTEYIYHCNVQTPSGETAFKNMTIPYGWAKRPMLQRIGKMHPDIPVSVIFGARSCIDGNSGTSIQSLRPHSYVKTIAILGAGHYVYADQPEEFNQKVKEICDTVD
Peg3 prom inh-2 = confirmation of Peg3 promoter inhibitors. shares compounds with Peg3 prom inh-1. inhibition, % at 20 µM. HeLa PEG-Prom luciferase reporter, luminescence, overnight. AID 602417. 1,300 compounds, 84% hits;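 active = at 20 µM dose, 40% or more inhibition averaged across four replicates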
* marks the source's active call; other numbers are inactive results; x = no result shown. In the library only some 3.1% were active in any assay of this set; here they are far more common.

SMILES	MITF TRPM1 inh	KKLEB tox	HIF-2a inh	Peg3 prom inh-1	CF NFkB block	ABHD5-PLIN5 inh	Peg3 prom inh-2
S=C(NCCCN1CCOCC1)Nc1cccc(-c2nnc3n2CCCCC3)c1	5	-1	14	2	-18	7	x
CCOc1ccc2[nH]c(=O)c(CN(Cc3ccco3)Cc3nnnn3Cc3ccccc3)cc2c1	8	-5	-14	2	12	18	x
CC(=O)c1cccc(NC(=O)c2cccc3c(-c4cccnc4)coc23)c1	x	0	-62	66*	-34	12	61*
CC(=O)N1CCN(c2ccc(S(=O)(=O)N3CCCCC3)cc2[N+](=O)[O-])CC1	-6	-18	7	5	9	5	x
CC(C)N(C(=O)[C@H]1C[C@H](CC(=O)NCC23CC4CC(CC(C4)C2)C3)C(=O)N2CCc3c([nH]c4ccc(Cl)cc34)[C@]12C)C(C)C	19	-3	-17	63*	39	-9	43*
CSc1nnc(NC(=O)c2ccc3c(c2)OCO3)s1	41	0	-13	52*	-8	0	15
O=C(O)c1ccccc1C(=O)N1CCN(c2ncccn2)CC1	-11	11	17	-13	-25	2	x
COc1cccc(NC(=O)C2CCN(S(=O)(=O)c3ccc4c(c3)N(C(C)=O)CCO4)CC2)c1	1	-10	5	4	17	-4	x
CN1CCN(C2Cc3ccccc3Sc3ccc(Cl)cc32)CC1 (centres undefined)	-13	6	5	47	8	17	x
NS(=O)(=O)c1ccc(CCNc2nn3c(-c4ccc(F)c(Cl)c4)cnc3s2)cc1	x	-12	34	67*	42	13	95*
CC(C)C[C@@H](CN1CCC[C@@H]1CN1C(=S)NC[C@@H]1Cc1ccccc1)N1C[C@H](Cc2ccc(O)cc2)N(CC2CCCCCC2)C1=S	x	-18	-4	44	45	-2	x
CC(=O)c1ccc(N(CC(=O)NC2CCS(=O)(=O)C2)S(=O)(=O)c2ccc(C)cc2)cc1 (centres undefined)	3	4	6	-12	11	-2	x
O=C(NCc1ccccn1)C(=O)NCC1OCCN1S(=O)(=O)c1ccc(Cl)cc1 (centres undefined)	5	13	12	16	12	-3	x
CC(NNC(=S)N1CCN(c2ccccn2)CC1)c1nccc2ccccc12 (centres undefined)	86*	-12	52*	92*	0	8	87*
COCCn1c(=N)c(C(=O)NCCc2ccc(OC)cc2)cc2c(=O)n3cccc(C)c3nc21	-8	-3	5	12	-6	-1	x
CCN1CCCC1CNC(=O)Cn1nc(C)n2nc(-c3ccccc3)cc2c1=O (centres undefined)	-2	5	-2	16	-7	-9	x
CN(C)Cc1cn(CC[C@@H]2CC[C@@H](NC(=O)Nc3ccccc3F)[C@@H](CO)O2)nn1	x	x	8	x	x	-5	x
Cc1ccc(C(C[N+](=O)[O-])n2nc(C)cc2C)cc1 (centres undefined)	55	-8	3	28	0	4	x
CCCCCCCCNCCS(=O)(=O)NCc1ccc(OC)cc1	-4	-3	-10	56*	-14	-7	68*
CCN1CCN(CCNC(=O)c2ccc(/C=C3\Sc4ccccc4N(Cc4ccccc4F)C3=O)cc2)CC1	5	-30	-3	109*	-6	17	99*
Cc1cc(NC(c2cccnc2)c2ccc3cccnc3c2O)no1 (centres undefined)	57	6	-3	73*	-1	10	69*
CC1(Cc2ccc(Cl)c(Cl)c2)C(=O)Nc2ccc(S(=O)(=O)NC3CCCCC3)cc21 (centres undefined)	x	-8	0	69*	30	-12	68*
CCCS(=O)(=O)c1nc(S(=O)(=O)c2ccc(C)cc2)c(N2CCN(CC)CC2)s1	25	6	0	25	3	5	x
CN(C)CCNC(=O)c1cccc2nc3cccc(F)c3nc12	77*	-3	-4	105*	-32	0	98*
O=C1C(=C2SCCCS2)CC/C1=C\c1ccc(F)cc1	59	-78*	65*	86*	-11	6	43*
SMILES	MITF TRPM1 inh	KKLEB tox	HIF-2a inh	Peg3 prom inh-1	CF NFkB block	ABHD5-PLIN5 inh	Peg3 prom inh-2
CC(=O)c1ccccc1-c1csc2ncnc(Sc3nnnn3C)c12	6	-27	8	54*	43	0	7
CC1(C)Cc2cccc(OCC(=O)Nc3ccc(S(N)(=O)=O)cc3)c2O1	14	14	16	11	7	3	x
O=C(NC1=NCCS1)c1cccc(OC(F)F)c1	-60	0	-250	-207	-17	-6	x
CC12C=CC(=O)C=C1CCC1C3CCC(O)(C(=O)CO)C3(C)CC3OC312 (centres undefined)	-2	10	24	13	-3	0	x
CCc1ccc(C2C(C#N)=C(N)N(N(C)C)C3=C2C(=O)CCC3)cc1 (centres undefined)	3	2	16	3	2	-14	x
CSCc1ccc(C(=O)OCC(=O)NC2CCCC2)o1	x	8	8	8	-10	-3	x
Cc1ccc(NC(=O)Nc2ccnc(-c3cccnc3)n2)cc1	10	7	-126	88*	-14	-9	67*
Oc1c(Br)cc(Br)c2cccnc12	21	11	15	50*	3	-2	59*
CCOC(=O)c1c(C)[nH]c(C(=O)OCC(=O)Nc2sccc2C(N)=O)c1C	38	-30	-27	70*	-16	-2	73*
OCCCn1c(C2CCCN2c2nc(-c3ccc(F)cc3)cs2)nc2cc(Cl)c(N3CCCCC3)cc21 (centres undefined)	18	0	13	56*	11	1	21
O=C(C[C@H]1C[C@H](C(=O)N2CCOCC2)[C@@]2(CCC3CCCC3)c3[nH]c4ccc(Cl)cc4c3CCN2C1=O)NCCN1CCOCC1	16	0	-17	50*	16	-5	8
CN(C)c1ccc(/C=N/NC(=O)c2nnn(-c3nonc3N)c2COc2ccc(F)cc2)cc1	-6	8	14	87*	0	-4	51*
CC(=O)Nc1cccc(-c2ccnc3c2CC(C)(C(=O)Nc2cccc(C(F)(F)F)c2)O3)c1 (centres undefined)	x	-16	21	52*	24	-2	62*
CN(C)c1ccc(NC(=S)c2ccccn2)cc1	79*	-55*	54*	90*	-11	-7	66*

Screens from PubChem.
